Assay results as given in PubChem BioAssay (NCI).
The panel holds about 83,000 compounds, 20% with a hit somewhere; the sample as a whole holds those more often.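 96-well plates, one dose, 48 hours. Percent growth reported; active if below 10.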 Values without a mark were called inactive. Calls of active or inactive are those of the source.

What was measured:
Test in all cases: NCI-60 one-dose screen, 48 h (100 = growth as untreated, 0 = no growth, -100 = all killed)
Details in all cases: 10 µM unless noted
[1] = tested on: BT-549 breast
[2] = tested on: MDA-MB-435 melanoma
[3] = tested on: SW-620 colon
[4] = tested on: MCF7 breast
[5] = tested on: HCT-116 colon
[6] = tested on: KM12 colon
[7] = tested on: HCC-2998 colon

Row | Compound | growth [1] | growth [2] | growth [3] | growth [4] | growth [5] | growth [6] | growth [7]
1 | N#CC(C#N)=C1NC(c2ccccc2)=C(c2ccccc2)C(c2ccccc2Cl)=C1C#N | 86.2% | 114% | 110% | 97.1% | 94.1% | 113% | –
2 | Cn1nc(C(F)(F)F)c(-c2cc(C(F)(F)F)cc(C(F)(F)F)c2)c1-c1ccc(OCc2ccc(Cl)cc2)cc1O | 2.72% (active) | 11.4% | 13.1% | 3.01% (active) | 3.65% (active) | 5.04% (active) | –
3 | COc1ccc(-c2nc(C#N)c(NCC(c3ccc(Cl)cc3)N3CCCCC3)o2)cc1 (centres undefined) | 106% | 77.1% | 97.5% | 80.6% | 80.5% | 84.9% | –
4 | COc1cc(C2=N/C(=C\c3cc4ccccc4nc3Oc3ccccc3)C(=O)N2C(=N)N)cc(OC)c1OC | 32.7% | 95.2% | 87.8% | 75.5% | 52.8% | 79.6% | –
5 | COC(=O)/C=C1\SC(=Nc2cccc(OC)c2)N(CCc2c[nH]c3ccccc23)C1=O | 52.3% | 62.5% | 78.2% | 25.8% | 50.1% | 48.3% | –
6 | CCCCc1n(Cc2ccc3ccccc3n2)cc[n+]1Cc1ccc2ccccc2c1 | -16.9% (active) | 1.33% (active) | 11.2% | – | – | -42.4% (active) | -6.38% (active)
7 | Nc1c(C(=O)Nc2cccc3ccccc23)sc2nc3c(cc12)CCCCCC3 | 32% | -39.3% (active) | 22.4% | 20.6% | 7.05% (active) | 21.9% | –
8 | c1ccc(-c2n(Cc3ccc4ccccc4n3)cc[n+]2Cc2ccc3ccccc3c2)cc1 | 3.57% (active) | 2.12% (active) | 8.55% (active) | – | – | -38.5% (active) | -13.2% (active)
9 | CCC[S@](=O)c1ccc2nc(NC(=O)OC)[nH]c2c1 | 97.3% | 101% | 93.4% | 92% | 84.4% | 103% | –
10 | COc1ccc(Sc2[nH]c(C(C)=O)c3ccccc23)cc1 | 50.1% | -23.4% (active) | 58.6% | 57.5% | 65.3% | 37% | –
11 | C1=CC2=CC=C3C=CC=C4C(c5nc6c7ccccc7c7ccccc7c6[nH]5)=CC(=C1)C2C34 (centres undefined) | 97.3% | 99.9% | 98.3% | 76.9% | 83.3% | 86.5% | –
